# Experimental data: PubChem BioAssay
# “And” between values parts separate entries of the source, which are not always exact repeats. Identical values can stand only once. The source made the active and inactive calls. Cut-off read from the data, not from the text of the source, unless noted: active = inhibition above about 80%; inactive = the rest.
# What was measured:
# [1] = viability loss with induced miR-34 in A549 – imaging, A549 dox-inducible miR-34, nuclei and caspase counts, primary screen (AID 1347080;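 active = compounds whose cell count with miR-34 switched on is under 0.7 times the count with it off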); conditions: A549 miR-34 inducible, Hoechst nuclei count, 48 h
# [2] = growth inhibition, single agent or in combination, cell-based, chromothripsis tumors, cisplatin or BGB combos (AID 1671449); conditions: LFS_MB_P medulloblastoma cells;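 note: cells exposed for 96 hours; 0% = vehicle DMSO and 100% = killing by high DMSO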
# [3] = growth inhibition, single agent and combos, cell-based, chromothripsis tumors, cisplatin or BGB combos (AID 1671450); conditions: HDN33 neuroblastoma cells, stronger effect = higher value;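 note: cells exposed to compound for four days; 0% = vehicle DMSO and 100% = cell killing by high DMSO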
# [4] = growth inhibition, single agents and combos, ICB984, cell-based, cisplatin or BGB combos, synergistic combos for chromothripsis tumors (AID 1671451; call rule not given here;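 note: cells exposed for 96 hours before readout; 0% = vehicle DMSO and 100% = killing by high DMSO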); conditions: ICB984 medulloblastoma cells, drug combinations, stronger effect = higher value
# [5] = growth inhibition, single agents and combos, LFS_MB_1R, cell-based, cisplatin or BGB combos, synergistic combos for chromothripsis tumors (AID 1671452); conditions: LFS_MB_1R medulloblastoma cells, stronger effect = higher value;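 note: cells exposed for 96 hours before readout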
# [6] = growth inhibition, single agents and combos, HTB85, cell-based, BGB or cisplatin IC20 combos, synergistic combos for chromothripsis tumors (AID 1671453); conditions: HTB85 osteosarcoma cells, drug combinations, stronger effect = higher value;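 note: cells exposed for 96 hours before readout; 0% = vehicle DMSO and 100% = high DMSO killing control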
# [7] = growth inhibition, single agents and combos, CRL2098, cell-based, BGB or cisplatin IC20 combos, synergistic combos for chromothripsis tumors (AID 1671454); conditions: CRL2098 osteosarcoma cells, drug combinations, stronger effect = higher value;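 note: cells exposed for 96 h before readout; 0% = vehicle DMSO and 100% = killing by high DMSO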
# [8] = growth inhibition, single agents and combos, HD-MB03, cell-based, BGB or cisplatin IC20 combos, synergistic combos for chromothripsis tumors (AID 1671455; in the data active = inhibition above about 83%;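 note: 0% = vehicle DMSO and 100% = high DMSO as cytotoxic control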); conditions: HD-MB03 medulloblastoma cells, stronger effect = higher value
# [9] = growth inhibition, single agents and combos, UWB1.289, cell-based, BGB or cisplatin combos, synergistic combos for chromothripsis tumors (AID 1671456); conditions: UWB1.289 ovarian carcinoma cells, stronger effect = higher value;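 note: cells exposed to compound for four days; 0% = vehicle DMSO and 100% = killing by high DMSO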
# [10] = growth inhibition, single agents and combos, LFS_MB_2R, cell-based, cisplatin combos, synergistic combos for chromothripsis tumors (AID 1671457); conditions: LFS_MB_2R medulloblastoma cells, stronger effect = higher value;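 note: cells exposed to compound for four days before readout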
# [11] = growth inhibition, MDA-MB-436, cell-based, BGB or cisplatin combos, synergistic combos for chromothripsis tumors (AID 1671458; call rule not given here;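 note: cells exposed for 96 hours; 0% = vehicle DMSO and 100% = killing by high DMSO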); conditions: MDA-MB-436 breast carcinoma growth inhibition, drug combinations, stronger effect = higher value
# [12] = UWB1.289_BRCA1 ovarian cancer growth, cell-based, BGB or cisplatin combinations (AID 1671459); conditions: UWB1.289 BRCA1 ovarian carcinoma, drug combinations, stronger effect = higher value
# [13] = drug combination toxicity in non-malignant astrocytes – cell-based, BGB or cisplatin IC20 combos, cytotoxicity control for chromothriptic childhood tumor combination screen (AID 1671460); conditions: Human astrocytes, viability inhibition, drug combinations, at 0.5 µM, stronger effect = higher value;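 note: cells exposed to compounds for 96 hours before viability readout; 0% = vehicle and 100% = killing control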
# [14] = BT084 cell growth, single and combined drugs, ICGC_MB145, cisplatin and BGB IC40 combos (AID 1671461); conditions: BT084 medulloblastoma cells, drug combinations, stronger effect = higher value;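 note: cells exposed to drugs for 96 hours; 0% = vehicle DMSO and 100% = high DMSO full killing control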
# [15] = RCMB18 cell growth, single agent and combined, cisplatin and BGB IC40 combos (AID 1671462); conditions: RCMB18 medulloblastoma cells, stronger effect = higher value;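 note: cells exposed to compound for four days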
# [16] = CRL1545 cell growth, single agent and combined, cisplatin and BGB IC20 combos (AID 1671464); conditions: CRL1545 osteosarcoma cells, stronger effect = higher value;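 note: cells exposed to compound for 96 hours before readout; 0% = vehicle DMSO and 100% = high DMSO killing control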
# [17] = test system: Hepatitis C virus NS3 helicase; assay: blockers of NS3h binding to ssDNA – biochemical, fluorescence polarization, LOPAC1280 library, primary screen (AID 687035; in the data active = inhibition above about 37%); conditions: Purified HCV NS3 helicase, Cy5-dT15 ssDNA binding fluorescence polarization; stronger effect = higher value; concentration not given here
# [18] = compounds altering Cy5-DNA-NS3h complex signal – biochemical, LOPAC1280, artefact control for HCV NS3 helicase inhibitor project (AID 687037; call rule not given here); conditions: Cy5-DNA-NS3h complex fluorescence interference counterscreen
# [19] = galactose survival enhancers in mitochondrial complex I cybrids – cell-based, galactose medium, ATP luminescence, primary screen (AID 1645843;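 active = z-score of at least 1.8 in each of two replicates, scored against plate mean and spread of sample wells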;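 note: positive z means more ATP and so rescue of galactose-driven cybrid death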); conditions: complex I mutant cybrid cells, 72 h, stronger effect = higher value
# [20] = compounds altering circadian rhythm period length – cell-based, LOPAC library, luminescence reporter (AID 2774; call rule not given here;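 note: values are relative to mean of DMSO wells on each plate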); conditions: circadian reporter cells, at 7 µM, actives lie on both sides
# [21] = stronger effect = lower value, cell number ratio, induced over uninduced
# [22] = measured here: relative caspase fold change +Dox/-Dox
# [23] = measured here: total cells with miR-34 induction, stronger effect = lower value
# [24] = measured here: total cells without miR-34 induction
# [25] = measured here: combination with BGB IC40, at 0.05 µM
# [26] = measured here: with BGB IC20 combination, at 0.5 µM
# [27] = measured here: with cisplatin IC20 combination, at 0.5 µM
# [28] = measured here: combination with cisplatin, at 0.5 µM
# [29] = measured here: combination with cisplatin, at 5 µM
smiles,measurement,setting,value
Nc1ccccc1NC(=O)CCCCCCC(=O)Nc1ccccc1,fold change,[1]; [21],1.01 (inactive)
same,fold change,[1]; [22],0.802
same,cell count,[1]; [23],5630
same,cell count,[1]; [24],5580
same,inhibition,"[2]; at 0.5 µM, stronger effect = higher value",-12.9% (inactive) and -25.1% (inactive)
same,inhibition,"[2]; measured here: combination with BGB IC20, at 0.005 µM",-23.2% and 0.813%
same,inhibition,"[2]; measured here: combination with BGB IC40, at 0.005 µM",83.8% and -29.2%
same,inhibition,[2]; [25],-12.1% and -1.18%
same,inhibition,"[2]; measured here: combination with cisplatin, at 0.5 µM, stronger effect = higher value",-8.88% and -35.8%
same,inhibition,"[2]; measured here: combination with cisplatin, at 5 µM, stronger effect = higher value",46.8% and 54.9%
same,inhibition,"[3]; BGB combo, at 5 µM",20.6% and 28.7%
same,inhibition,[3]; at 0.5 µM,5.22% (inactive) and 5.82% (inactive)
same,inhibition,"[3]; cisplatin combo, at 5 µM",39.9% and 36.6%
same,inhibition,[3]; [26],3.82% and 0.196%
same,inhibition,[3]; [27],11.3% and -1.37%
same,inhibition,"[3]; single agent, at 5 µM",23.6% and 28%
same,inhibition,"[4]; BGB IC20 combo, at 0.005 µM",-17.1% and -28%
same,inhibition,"[4]; BGB IC40 combo, at 0.005 µM",-32.5% and -14.2%
same,inhibition,"[4]; BGB IC40 combo, at 0.05 µM",-14.5% and 9.77%
same,inhibition,[4]; at 0.5 µM,-15.5% (inactive) and -30% (inactive)
same,inhibition,"[4]; cisplatin combo, at 0.05 µM",-20.4% and 6.2%
same,inhibition,"[4]; cisplatin combo, at 0.5 µM",-17.3% and -48.3%
same,inhibition,"[4]; cisplatin combo, at 5 µM",-18.3% and -14.7%
same,inhibition,"[4]; measured here: 5 uM single agent, at 5 µM",-14.3% and -5.49%
same,inhibition,[5]; at 0.5 µM,-20.2% (inactive) and -14.9% (inactive)
same,inhibition,[5]; [25],-18.8% and -20.1%
same,inhibition,[5]; [28],-21.4% and -9.37%
same,inhibition,[5]; [29],34.7% and 36.3%
same,inhibition,[6]; at 0.5 µM,1.45% (inactive) and -7.23% (inactive)
same,inhibition,"[6]; measured here: with BGB IC20, at 0.5 µM",2.99% and -6.61%
same,inhibition,"[6]; measured here: with BGB IC20, at 5 µM",19.2% and 7.94%
same,inhibition,"[6]; measured here: with cisplatin IC20, at 0.5 µM",-1.97% and -10.6%
same,inhibition,"[6]; measured here: with cisplatin IC20, at 5 µM",29.1% and 24.4%
same,inhibition,"[6]; single agent, at 5 µM",11.1% and 13.2%
same,inhibition,[7]; at 0.5 µM,-31.9% (inactive) and -38.7% (inactive)
same,inhibition,"[7]; measured here: combination with BGB at IC20, at 0.5 µM",-43.5% and -26.6%
same,inhibition,"[7]; measured here: combination with cisplatin at IC20, at 0.5 µM",-10.1% and -25.3%
same,inhibition,[8]; at 0.5 µM,-7.05% (inactive) and -2.46% (inactive)
same,inhibition,"[8]; measured here: combo with BGB at IC20, at 0.5 µM",-17.3% and -8.59%
same,inhibition,"[8]; measured here: combo with cisplatin at IC20, at 0.5 µM",-8.12% and 7.03%
same,inhibition,[9]; at 0.5 µM,-2.22% (inactive) and -4.15% (inactive)
same,inhibition,"[9]; measured here: inhibition with BGB combination, at 0.05 µM",-17% and -12.6%
same,inhibition,"[9]; measured here: inhibition with cisplatin combination, at 0.05 µM",-16.5% and -4.91%
same,inhibition,[10]; at 0.5 µM,-23.5% (inactive) and -15.8% (inactive)
same,inhibition,[10]; [28],-37.7% and -10.7%
same,inhibition,[10]; [29],7.67% and 25.4%
same,inhibition,[11]; at 0.5 µM,-14.6% (inactive) and -1.03% (inactive)
same,inhibition,"[11]; measured here: BGB combination, at 0.5 µM",-7.46% and 0.27%
same,inhibition,"[11]; measured here: BGB combination, at 5 µM",5.07% and 2.02%
same,inhibition,"[11]; measured here: cisplatin combination, at 0.5 µM",-38.4% and 3.8%
same,inhibition,"[11]; measured here: cisplatin combination, at 5 µM",-8.44% and 23.3%
same,inhibition,"[12]; BGB combination, concentration series, at 5 µM",0.199% and 30.8%
same,inhibition,[12]; at 0.5 µM,-7.51% (inactive) and -1.85% (inactive)
same,inhibition,"[12]; cisplatin combination, concentration series, at 5 µM",21% and 30.8%
same,inhibition,[13],4.47% (inactive) and 4% (inactive)
same,inhibition,[13]; measured here: combo with BGB IC20,8.04% and 0.536%
same,inhibition,[13]; measured here: combo with cisplatin IC20,-1.54% and 9.6%
same,inhibition,[14]; at 0.5 µM,4.38% (inactive) and 12.8% (inactive)
same,inhibition,"[14]; cisplatin combination, at 0.5 µM",-7.78% and 20.7%
same,inhibition,"[14]; cisplatin combination, at 5 µM",-10.7% and 73.5%
same,inhibition,"[14]; measured here: BGB IC40 combination 0.05 uM, at 0.05 µM",4.05% and -2.15%
same,inhibition,"[14]; single agent, at 5 µM",24.6% and 32.9%
same,inhibition,[15]; at 0.5 µM,7.96% (inactive) and 7.04% (inactive)
same,inhibition,"[15]; cisplatin combo, at 5 µM",43.6% and 67.7%
same,inhibition,"[15]; measured here: BGB IC40 combination, at 0.05 µM",-7.17% and -10.2%
same,inhibition,[15]; [28],5.88% and 41.6%
same,inhibition,"[15]; single agent, at 5 µM",30.6% and 7.16%
same,inhibition,[16]; at 0.5 µM,12.1% (inactive) and 5.27% (inactive)
same,inhibition,[16]; [26],-6.11% and -18%
same,inhibition,[16]; [27],19.9% and 16.9%
same,inhibition,"[16]; single agent, at 0.05 µM",13.3% and -6.35%
same,inhibition,"[16]; single agent, at 5 µM",14.5% and 19.2%
NC[C@H]1O[C@@H](n2cnc3c(N)ncnc32)[C@H](O)[C@@H]1O,inhibition,[17],-3% (inactive)
same,fluorescence ratio (interference),[18],1 (inactive)
same,fold change,[1]; [21],1.07 (inactive)
same,fold change,[1]; [22],1.37
same,cell count,[1]; [23],9860
same,cell count,[1]; [24],9210
same,z-score,[19],1.03 (inactive)
N#C/C(=C\c1ccc(O)c(O)c1)C(=O)c1ccc(O)c(O)c1,period change,[20],-0.055 h (inactive)
same,inhibition,[17],100% (active)
same,fluorescence ratio (interference),[18],1 (inactive)
same,fold change,[1]; [21],0.979 (inactive)
same,fold change,[1]; [22],1.26
same,cell count,[1]; [23],9140
same,cell count,[1]; [24],9340
same,z-score,[19],-0.355 (inactive)
